Assay results from PubChem BioAssay AID2073 (Sanford-Burnham Center for Chemical Genomics, 2009).
Among all 290,000 compounds or so, about 570 (0.2%) were called active. Another 1% or so got no clear call; they are omitted. Cut-off read from the data, not from the text of the source: active = inhibition mostly above about 51% (no sharp cut-off); inconclusive = no clear call, values can overlap the other calls; inactive = mostly below about 53%. The list comes from a sample in which actives are over-represented; it also holds similar structures and randomly drawn compounds.

Molecular target: Voltage-dependent N-type calcium channel subunit alpha-1B (Homo sapiens) (UniProt Q00975)
Sequence (Q00975 whole entry, looked up): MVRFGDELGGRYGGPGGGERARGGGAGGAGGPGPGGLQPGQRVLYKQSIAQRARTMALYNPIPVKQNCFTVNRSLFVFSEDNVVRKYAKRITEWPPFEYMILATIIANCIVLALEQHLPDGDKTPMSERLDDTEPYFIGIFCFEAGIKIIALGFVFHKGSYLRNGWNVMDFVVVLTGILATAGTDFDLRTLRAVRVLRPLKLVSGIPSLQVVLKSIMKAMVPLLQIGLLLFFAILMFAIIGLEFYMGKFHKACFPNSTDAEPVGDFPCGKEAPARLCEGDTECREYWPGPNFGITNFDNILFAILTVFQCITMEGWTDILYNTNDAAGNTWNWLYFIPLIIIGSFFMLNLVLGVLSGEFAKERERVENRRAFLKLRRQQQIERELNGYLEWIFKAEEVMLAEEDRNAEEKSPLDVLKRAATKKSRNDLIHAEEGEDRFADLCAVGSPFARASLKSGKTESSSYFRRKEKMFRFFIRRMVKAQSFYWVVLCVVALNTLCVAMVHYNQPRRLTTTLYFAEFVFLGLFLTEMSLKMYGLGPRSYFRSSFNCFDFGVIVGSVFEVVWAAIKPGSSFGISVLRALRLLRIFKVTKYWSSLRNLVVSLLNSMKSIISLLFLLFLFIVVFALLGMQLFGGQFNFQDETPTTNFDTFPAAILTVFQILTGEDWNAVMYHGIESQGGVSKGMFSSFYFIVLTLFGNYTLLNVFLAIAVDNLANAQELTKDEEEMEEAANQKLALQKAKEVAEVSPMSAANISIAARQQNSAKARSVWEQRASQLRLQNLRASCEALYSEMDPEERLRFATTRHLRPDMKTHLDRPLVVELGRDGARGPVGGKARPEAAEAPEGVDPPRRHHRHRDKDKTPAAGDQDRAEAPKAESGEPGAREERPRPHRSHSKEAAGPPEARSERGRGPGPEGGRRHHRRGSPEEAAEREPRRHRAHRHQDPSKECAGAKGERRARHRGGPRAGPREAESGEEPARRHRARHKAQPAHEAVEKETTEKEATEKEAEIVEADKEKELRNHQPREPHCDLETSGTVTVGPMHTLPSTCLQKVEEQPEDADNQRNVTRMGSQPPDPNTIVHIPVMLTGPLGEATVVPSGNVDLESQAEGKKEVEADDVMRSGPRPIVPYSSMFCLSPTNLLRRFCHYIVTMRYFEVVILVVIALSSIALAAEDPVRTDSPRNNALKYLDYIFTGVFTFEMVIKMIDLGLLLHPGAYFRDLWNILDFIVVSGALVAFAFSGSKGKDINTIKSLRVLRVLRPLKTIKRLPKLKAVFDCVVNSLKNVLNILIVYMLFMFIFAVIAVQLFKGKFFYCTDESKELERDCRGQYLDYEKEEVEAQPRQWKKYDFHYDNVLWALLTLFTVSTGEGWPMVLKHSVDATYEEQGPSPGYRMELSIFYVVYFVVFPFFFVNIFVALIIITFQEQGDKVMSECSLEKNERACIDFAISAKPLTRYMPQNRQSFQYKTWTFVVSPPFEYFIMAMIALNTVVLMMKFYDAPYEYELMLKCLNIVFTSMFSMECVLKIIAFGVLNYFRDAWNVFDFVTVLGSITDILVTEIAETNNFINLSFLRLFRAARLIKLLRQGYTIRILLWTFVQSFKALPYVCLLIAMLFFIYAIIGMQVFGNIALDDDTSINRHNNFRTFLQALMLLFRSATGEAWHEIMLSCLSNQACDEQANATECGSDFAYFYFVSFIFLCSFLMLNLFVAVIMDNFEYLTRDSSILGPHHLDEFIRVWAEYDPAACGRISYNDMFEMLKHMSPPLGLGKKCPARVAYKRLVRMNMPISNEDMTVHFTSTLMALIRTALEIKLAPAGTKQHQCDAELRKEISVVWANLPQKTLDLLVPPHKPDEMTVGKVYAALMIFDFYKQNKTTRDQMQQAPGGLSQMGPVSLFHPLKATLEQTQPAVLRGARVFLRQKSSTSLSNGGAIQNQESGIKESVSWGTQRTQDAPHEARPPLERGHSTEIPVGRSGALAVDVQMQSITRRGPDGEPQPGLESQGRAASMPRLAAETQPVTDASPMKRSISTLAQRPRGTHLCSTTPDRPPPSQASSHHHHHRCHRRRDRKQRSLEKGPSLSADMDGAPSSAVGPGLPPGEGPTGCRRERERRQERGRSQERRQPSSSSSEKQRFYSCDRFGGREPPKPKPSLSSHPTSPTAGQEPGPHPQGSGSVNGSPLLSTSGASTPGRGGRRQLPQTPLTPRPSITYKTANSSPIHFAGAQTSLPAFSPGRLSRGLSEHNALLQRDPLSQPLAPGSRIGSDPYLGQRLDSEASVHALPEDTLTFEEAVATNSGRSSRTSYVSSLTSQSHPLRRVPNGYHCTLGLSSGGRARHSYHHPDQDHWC
Assay: disruptors of CaV2.2 binding to Mint1 – biochemical, HTRF (AID 2073)
Conditions: HTRF protein-protein interaction, Mint1-CaV2.2, at 20 µM, stronger effect = higher value
[1] = measured here: average of repeat tests

For `Cc1ccc(S(=O)(=O)N2CCN(S(=O)(=O)c3ccccc3)C2)cc1`, the inhibition was -0.6% (inactive).

With `CCCNC(=O)CSc1nccn1Cc1ccco1` the inhibition was -17.8% (inactive).

In the case of `COC(=O)c1ccccc1NC(=O)COc1ccc(S(=O)(=O)N2CCCC2)cc1C`, the inhibition is reported as 6.4% (inactive).

In the case of `COc1ccc(OC)c(N=c2ssnc2Cl)c1`, the inhibition is reported as 27.6% (inactive).

`O=S(=O)(NC1=NCCCCC1)c1ccccc1Cl` was tested, and the inhibition was 7.5% (inactive).

For `CCCSCCCNC(=O)c1cc2c(s1)CS(=O)(=O)C2`, the inhibition was 2% (inactive).

With `CCCN1CCC(=O)N([C@H](CO)c2ccccc2)CC1` the inhibition was 5.6% (inactive).

`O=C(CNC(=O)c1ccc(Cl)cc1)N/N=C/C=C/c1ccccc1` was tested, and the inhibition was 2.8% (inactive).

With `COc1ccc(N(CC(=O)NCc2ccco2)S(C)(=O)=O)cc1` the inhibition was 2.6% (inactive).

With `Cc1cc(C)c(NC(=S)N(Cc2cccnc2)Cc2ccco2)c(C)c1` the inhibition was 0.6% (inactive).

With `N#Cc1c(N)sc(=S)c2c1CCN(Cc1ccccc1)C2` the inhibition was 52.4% (active).

In the case of `CCOC(=O)C1=C(Cc2ccc(C)cc2)C(=O)c2ccccc2C1=O`, the inhibition is reported as 36% (inactive).

With `COc1cc(/C=C2\SC(=Nc3ccccc3)N(CCc3c[nH]c4ccccc34)C2=O)ccc1OC(C)C(=O)O` (stereo unspecified) the inhibition was 6.2% (inactive).

For `Cc1ccc2oc(-c3ccc(NC(=O)c4ccc5c(c4)OCO5)cc3)nc2c1`, the inhibition was 6.7% (inactive).

With `COc1ccc(OC)c(C2CC(=O)N3CN(c4ccccc4F)CSC3=C2C#N)c1` (stereo unspecified) the inhibition was 29.3% (inactive).

For `Nc1cccc2c(=O)c3ccccc3[nH]c12`, the inhibition was 41.4% (inactive).

With `Cc1ccccc1OCC(=O)N/N=C/c1ccc([N+](=O)[O-])o1` the inhibition was 6.4% (inactive).

In the case of `COc1cccc(NS(=O)(=O)c2ccc3c(c2)C2C=CCC2C(c2ccc(C(=O)O)cc2)N3)c1` (stereo unspecified), the inhibition is reported as 56.4% (active) and the inhibition [1] is reported as 55%.

For `CSc1ccccc1OCc1cc(C(=O)NCc2cnc(C)cn2)no1`, the inhibition was 5.6% (inactive).

`O=C(O)/C=C/C(=O)NCc1csc2ccccc12` was tested, and the inhibition was -5% (inactive).

In the case of `CC(=O)c1sc(NC(=O)CCN2C(=O)c3ccccc3C2=O)nc1C`, the inhibition is reported as 14.5% (inactive).

With `CCOC(=O)c1cc(NC(=O)CCC(=O)O)ccc1N1CCCCC1` the inhibition was 19.3% (inactive).

`Cc1nc(C(C)N(C)Cc2nc(Cc3ccccc3F)no2)c(C)s1` (stereo unspecified) was tested, and the inhibition was -15.7% (inactive).

For `CC(=O)N1CCC(C(=O)N2CCN(S(=O)(=O)c3cccs3)CC2)CC1`, the inhibition was 0.1% (inactive).

With `O=C(Nc1ccc(C2=NCCN2)cc1)c1ccc(Cl)c(C(=O)Nc2ccc(C3=NCCN3)cc2)c1` the inhibition was 36.8% (inactive).

In the case of `COc1ccc(C2CC(=O)N3CN(Cc4ccco4)CSC3=C2C#N)cc1` (stereo unspecified), the inhibition is reported as 76.3% (inactive) and the inhibition [1] is reported as 19.2%.

For `COc1cccc(OC)c1C(=O)Nc1cccnc1`, the inhibition was -4.9% (inactive).

In the case of `CNC(=S)/N=C(/Nc1ccccc1)c1ccccc1`, the inhibition is reported as 59.9% (active).

In the case of `CC1=C(C(=O)O)N2C(=O)[C@@H](NC(=O)[C@H](N)c3ccccc3)[C@H]2SC1`, the inhibition is reported as -20.5% (inactive).

`CCCCCC(=O)N(O)C1CC(=O)N(c2ccccc2)C1=O` (stereo unspecified) was tested, and the inhibition was 44.4% (inactive).

For `OCc1ccccc1N=c1ssnc1Cl`, the inhibition was 9.9% (inactive).

With `O=c1oc2c(CN3CCCCCC3)c(O)ccc2cc1-c1nc2ccccc2[nH]1` the inhibition was 65.1% (active).

In the case of `O=C(Cn1c(-c2ccco2)nc2ccccc21)N1CCCCC1`, the inhibition is reported as -14.9% (inactive).

In the case of `COCCCNC(=O)c1cccn2c(=O)c3cc4ccccc4cc3nc12`, the inhibition is reported as -3.3% (inactive).

In the case of `N/C(Cc1ccc(Cl)cc1Cl)=N\OC(=O)c1ccc(Br)o1`, the inhibition is reported as 7.7% (inactive).

With `COc1ccc(-c2nnc(SCC(=O)NCCc3ccccc3)o2)cc1` the inhibition was 2.1% (inactive).

`Cn1c(=O)c(C(=O)COC(=O)c2cc(-c3ccccc3)nc3ccccc23)c(N)n(Cc2ccccc2)c1=O` was tested, and the inhibition was 26.2% (inactive).

In the case of `CS(=O)(=O)C1=NSC2=NC(=O)/C(=C\c3cccn3-c3ccccc3Cl)C(=N)N21`, the inhibition is reported as 68.7% (active).

For `O=S(=O)(/N=C(/Nc1ccccc1)c1ccccc1O)c1ccccc1`, the inhibition was -7.3% (inactive).

In the case of `O=C(NCCO)c1cccc(Nc2nc(-c3ccccc3)c3cc(Cl)ccc3n2)c1`, the inhibition is reported as 11.1% (inactive).

In the case of `N=C1S/C(=C\c2ccco2)C(=O)N1c1ccc2c(c1)OCO2`, the inhibition is reported as 56% (active).

In the case of `Cc1nn(C)c(C)c1CS(=O)(=O)c1ccccc1`, the inhibition is reported as -4% (inactive).

With `CC(C)Oc1ccc(/C=C/C(=O)NCC2COc3ccccc3O2)cc1` (stereo unspecified) the inhibition was -5% (inactive).

In the case of `COc1ccc(NC(=O)c2cc3c(CO)cnc(C)c3oc2=Nc2cccc(F)c2)c(OC)c1`, the inhibition is reported as 11.2% (inactive).

In the case of `O=S(=O)(Nc1cc(Sc2ncn[nH]2)c(O)c2ccccc12)c1ccccc1`, the inhibition is reported as 56.7% (inactive) and the inhibition [1] is reported as -21.5%.

`S=C(Nc1cccnc1)Nc1cccc2cnccc12` was tested, and the inhibition was 79.7% (inactive) and the inhibition [1] was 4.7%.

For `COc1ccccc1N1CCN(C(=O)c2ccc3nc(-c4ccco4)c(-c4ccco4)nc3c2)CC1`, the inhibition was 70% (active).

With `Cc1oc(-c2ccc3c(c2)OCCO3)cc1C(=O)NC(CCC(=O)O)C(=O)O` (stereo unspecified) the inhibition was 20.1% (inactive).

For `Cc1ccc(S(=O)(=O)n2c(=O)oc3ccccc32)cc1`, the inhibition was -5.8% (inactive).

In the case of `CC(C)c1ccc(OCC(O)CN2CCCC2)cc1` (stereo unspecified), the inhibition is reported as -4.2% (inactive).

For `COc1ccc2nc(-c3ccccc3)[nH]c2c1`, the inhibition was 11.7% (inactive).

`CCCN1C(=O)c2cccc3c(N4CCCCC4)ccc(c23)C1=O` was tested, and the inhibition was 11.8% (inactive).

For `O=C(CCN1C(=O)S/C(=C\c2ccccc2)C1=O)Nc1ccc(S(=O)(=O)Nc2nccs2)cc1`, the inhibition was -6.5% (inactive).

In the case of `N#Cc1c(Nc2ccccc2)c(/C=N/NCCO)c[nH]c1=O`, the inhibition is reported as -20.2% (inactive).

`N#Cc1ccsc1NC(=O)CSc1nnnn1-c1ccc(O)cc1` was tested, and the inhibition was 50.6% (active).

For `c1ccc2c(c1)CCN(c1nc3ccccc3n3cnnc13)C2`, the inhibition was 3.9% (inactive).

With `CCCCc1c(C)c(C#N)c2[nH]c3ccccc3n2c1=O` the inhibition was 16.9% (inactive).
